Laboratory results reported in PubChem BioAssay.
Active and inactive are the calls of the source.

Experiments:
[1] = test system: Plasmodium falciparum Sir2 (PF13_0152, Sir2A); assay: Plasmodium falciparum Sir2A binding compounds – biochemical, small-molecule microarray, 635 nm fluorescence, primary screen (AID 1098); settings: fluorescence 635 nm, higher = more signal;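 further: score merges spot fluorescence intensity with its signal-to-noise ratio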
[2] = probe aDKK1 binding to arrayed compounds – biochemical, biotinylated probe, 635/667 nm fluorescence, primary screen (AID 1099); settings: small-molecule microarray, higher = more signal;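 further: score merges 667nm spot fluorescence with signal to noise across triplicate slides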
[3] = probe aCHRDL2 binding to arrayed compounds – biochemical, biotinylated probe, 635/667 nm fluorescence, primary screen (AID 1100); settings: small-molecule microarray, higher = more signal
[4] = change in splice reporter luminescence, either direction, cell-based, HEK293, spliceosome inhibition project, primary screen (AID 1101); settings: HEK293 splicing luciferase reporter, 24 h, higher = more signal, called active from +8 up or from −8 down;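 further: HEK293 cells carrying a splicing-competent luciferase reporter gene; test concentration not given here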
[5] = biological target: Fibroblast growth factor 10 (Homo sapiens) (UniProt O15520); assay: compounds binding fibroblast growth factor 10 – biochemical, small-molecule microarray, 635 nm fluorescence, primary screen (AID 1102); settings: FGF10 binding, fluorescence 635 nm, higher = more signal
Chain of Fibroblast growth factor 10 (Homo sapiens) (O15520 whole entry, looked up): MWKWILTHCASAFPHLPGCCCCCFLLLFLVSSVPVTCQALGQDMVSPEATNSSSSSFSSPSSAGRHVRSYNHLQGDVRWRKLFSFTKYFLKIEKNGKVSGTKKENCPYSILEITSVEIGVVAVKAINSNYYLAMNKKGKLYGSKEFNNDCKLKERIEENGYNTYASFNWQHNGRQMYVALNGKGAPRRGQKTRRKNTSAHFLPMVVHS

[6] = test system: glycogen synthase kinase-3 (GSK3A per assay name; protocol says GSK3B); assay: compounds binding glycogen synthase kinase-3 – biochemical, small-molecule microarray, 635 nm fluorescence, GSK3A, primary screen (AID 1103); settings: fluorescence 635 nm, higher = more signal; further: the record names both GSK3A and GSK3B
[7] = biological target: Epidermal growth factor receptor (Homo sapiens) (UniProt P00533); assay: compounds binding epidermal growth factor receptor – biochemical, small-molecule microarray, 635 nm fluorescence, primary screen (AID 1104); settings: EGFR binding, higher = more signal;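 further: score merges 667 nm emission intensity with spot signal to noise over triplicate slides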
Chain of Epidermal growth factor receptor (Homo sapiens) (P00533 whole entry, looked up): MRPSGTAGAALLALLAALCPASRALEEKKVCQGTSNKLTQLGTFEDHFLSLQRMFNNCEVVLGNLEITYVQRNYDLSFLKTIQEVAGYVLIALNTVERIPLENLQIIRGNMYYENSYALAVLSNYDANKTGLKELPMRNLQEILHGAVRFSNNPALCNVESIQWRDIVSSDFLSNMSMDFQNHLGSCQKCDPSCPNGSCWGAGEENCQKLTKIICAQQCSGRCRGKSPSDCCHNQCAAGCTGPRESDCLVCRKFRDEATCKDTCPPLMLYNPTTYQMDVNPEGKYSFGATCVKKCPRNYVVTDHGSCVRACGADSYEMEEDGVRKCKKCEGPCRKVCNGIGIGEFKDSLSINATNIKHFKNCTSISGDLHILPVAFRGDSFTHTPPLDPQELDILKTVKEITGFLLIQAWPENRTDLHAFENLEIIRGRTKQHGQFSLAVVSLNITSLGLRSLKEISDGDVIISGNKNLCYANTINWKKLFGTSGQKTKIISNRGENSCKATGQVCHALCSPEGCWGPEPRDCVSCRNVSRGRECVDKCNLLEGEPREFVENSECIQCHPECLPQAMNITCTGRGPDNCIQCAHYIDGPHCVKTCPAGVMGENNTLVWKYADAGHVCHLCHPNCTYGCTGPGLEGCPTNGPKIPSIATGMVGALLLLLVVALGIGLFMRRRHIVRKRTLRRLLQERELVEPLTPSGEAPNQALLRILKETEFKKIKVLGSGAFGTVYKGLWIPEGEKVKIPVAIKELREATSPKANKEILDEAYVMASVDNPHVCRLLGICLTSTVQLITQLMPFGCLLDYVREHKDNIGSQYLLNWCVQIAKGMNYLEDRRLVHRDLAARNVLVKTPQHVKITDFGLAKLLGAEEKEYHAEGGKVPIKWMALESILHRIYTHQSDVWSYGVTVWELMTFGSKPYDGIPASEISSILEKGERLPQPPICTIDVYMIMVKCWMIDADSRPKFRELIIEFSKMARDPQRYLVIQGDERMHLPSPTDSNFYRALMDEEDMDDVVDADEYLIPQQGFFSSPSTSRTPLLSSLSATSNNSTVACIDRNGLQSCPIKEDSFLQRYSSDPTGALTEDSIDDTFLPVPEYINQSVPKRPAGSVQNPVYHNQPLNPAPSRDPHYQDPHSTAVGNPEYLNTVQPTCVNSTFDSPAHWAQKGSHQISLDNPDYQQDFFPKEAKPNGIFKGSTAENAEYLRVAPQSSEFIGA

[8] = biological target: Follistatin-related protein 3 (Homo sapiens) (UniProt O95633); assay: compounds binding follistatin-related protein 3 – biochemical, small-molecule microarray, 635 nm fluorescence, primary screen (AID 1105); settings: FSTL3 binding, higher = more signal;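 further: score merges emission near 667 nm and signal to noise per printed spot across three slides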
Chain of Follistatin-related protein 3 (Homo sapiens) (O95633 whole entry, looked up): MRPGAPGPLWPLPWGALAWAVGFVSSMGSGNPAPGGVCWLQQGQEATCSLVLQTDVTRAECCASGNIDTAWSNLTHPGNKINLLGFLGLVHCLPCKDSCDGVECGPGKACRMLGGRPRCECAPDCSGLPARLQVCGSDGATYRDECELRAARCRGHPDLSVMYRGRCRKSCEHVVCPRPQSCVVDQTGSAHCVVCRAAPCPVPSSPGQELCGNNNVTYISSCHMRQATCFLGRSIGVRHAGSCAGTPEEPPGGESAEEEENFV

[9] = biological target: Dickkopf-related protein 1 (Homo sapiens) (UniProt O94907); assay: small molecules binding DKK1 protein – biochemical, small-molecule microarray, 635 nm fluorescence scan, primary screen (AID 1106); settings: higher = more signal;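 further: score merges emission near 667 nm with signal to noise over three replicate slides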
Chain of Dickkopf-related protein 1 (Homo sapiens) (O94907 whole entry, looked up): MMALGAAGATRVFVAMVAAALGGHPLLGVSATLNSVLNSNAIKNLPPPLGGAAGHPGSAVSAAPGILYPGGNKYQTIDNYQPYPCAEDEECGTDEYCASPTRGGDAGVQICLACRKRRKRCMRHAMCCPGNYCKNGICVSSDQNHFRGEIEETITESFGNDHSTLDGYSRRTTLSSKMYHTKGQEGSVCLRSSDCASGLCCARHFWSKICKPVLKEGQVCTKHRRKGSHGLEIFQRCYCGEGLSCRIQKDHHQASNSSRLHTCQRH

[10] = test system: Inhibin beta A chain (activin A); assay: small molecules binding activin A – biochemical, small-molecule microarray, 635 nm fluorescence scan, primary screen (AID 1107); settings: INHBA, higher = more signal;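 further: mouse activin A protein probed at 4.33 µg/mL on printed slides; score merges bound-protein fluorescence near 667 nm with spot signal-to-noise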
[11] = test system: Human papillomavirus type 1a protein E7 (residues 44-93); assay: small molecules binding HPV E7 44-93 – biochemical, small-molecule microarray, residues 44-93, 635 nm fluorescence, primary screen (AID 1108); settings: fluorescence 635 nm, higher = more signal;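 further: E7 fragment applied at 1 µg/mL in TBST for 1 h at 4 C; score combines spot fluorescence with its signal to noise ratio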
[12] = hepatitis C replication reporter changes, two-sided – Huh7 cells, luciferase reporter, HCV replication inhibitor project, primary screen (AID 1109); settings: Huh7 HCV replicon luciferase reporter, 48 h; higher = more signal;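 further: huh7 hepatoma cells harbouring a luciferase neomycin HCV replicon reporter; luciferase luminescence as measure of HCV replicon replication; test concentration not given here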
[13] = biological target: Left-right determination factor 2 (Homo sapiens) (UniProt O00292); assay: small molecules binding LEFTY2 protein – biochemical, small-molecule microarray, 635 nm fluorescence scan, primary screen (AID 1110); settings: higher = more signal
Chain of Left-right determination factor 2 (Homo sapiens) (O00292 whole entry, looked up): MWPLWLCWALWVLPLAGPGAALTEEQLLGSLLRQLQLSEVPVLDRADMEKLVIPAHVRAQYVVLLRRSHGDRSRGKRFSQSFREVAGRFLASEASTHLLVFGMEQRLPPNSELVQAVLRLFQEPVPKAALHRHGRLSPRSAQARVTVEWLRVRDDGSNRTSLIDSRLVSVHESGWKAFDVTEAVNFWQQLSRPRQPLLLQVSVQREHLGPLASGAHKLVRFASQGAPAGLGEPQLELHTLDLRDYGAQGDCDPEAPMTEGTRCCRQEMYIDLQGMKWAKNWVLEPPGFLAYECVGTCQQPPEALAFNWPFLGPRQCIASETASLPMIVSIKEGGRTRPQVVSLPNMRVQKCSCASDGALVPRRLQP

[14] = biological target: Calmodulin-1 (Homo sapiens) (UniProt P0DP23); assay: small molecules binding calmodulin-1 with EGTA – biochemical, small-molecule microarray, Cy5-labelled CALM1, profiling panel (AID 1111); settings: Cy5-CALM1 binding fluorescence, higher = more signal;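 further: labelled calmodulin applied in Tris saline Tween buffer holding calcium plus EGTA and DTT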
[15] = biological target: Calmodulin-1 (Homo sapiens) (UniProt P0DP23); assay: small molecules binding Ca-loaded calmodulin-1 – biochemical, small-molecule microarray, Cy5-labelled CALM1, plus calcium, artefact control for SMM control-protein annotation, profiling panel (AID 1112); settings: Cy5-CALM1 binding fluorescence, higher = more signal;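 further: score merges spot fluorescence with signal to noise from triplicate slides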
[16] = probe aWnt5a binding to arrayed compounds – biochemical, biotinylated probe, 635/667 nm fluorescence, primary screen (AID 1113); settings: small-molecule microarray, higher = more signal;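 further: score merges 667 nm fluorescence intensity with signal-to-noise per printed feature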
[17] = probe aShh binding to arrayed compounds – biochemical, biotinylated probe, 635/667 nm fluorescence, primary screen (AID 1114); settings: small-molecule microarray, higher = more signal;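 further: probe is biotin-labelled aShh protein from a stem cell growth factor screen; measures binding of labelled protein to compounds printed on the slide; score merges feature fluorescence at 667 nm with signal-to-noise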
[18] = probe aNog binding to arrayed compounds – biochemical, biotinylated probe, 635/667 nm fluorescence, primary screen (AID 1115); settings: small-molecule microarray, higher = more signal;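 further: probe is biotinylated aNog protein used at 0.15 µg/mL for 1 h at 4 C; z-score combines 667 nm fluorescence of each spot with its signal to noise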
[19] = biological target: Torsin-1A-interacting protein 1 (Homo sapiens) (UniProt Q5JTV8); assay: compound microarray binding of lysate hLAP1 – cell lysate, small-molecule microarray, COS7 lysate, 635/667 nm fluorescence, primary screen (AID 1116); settings: 635 nm fluorescence, higher = more signal
Chain of Torsin-1A-interacting protein 1 (Homo sapiens) (Q5JTV8 whole entry, looked up): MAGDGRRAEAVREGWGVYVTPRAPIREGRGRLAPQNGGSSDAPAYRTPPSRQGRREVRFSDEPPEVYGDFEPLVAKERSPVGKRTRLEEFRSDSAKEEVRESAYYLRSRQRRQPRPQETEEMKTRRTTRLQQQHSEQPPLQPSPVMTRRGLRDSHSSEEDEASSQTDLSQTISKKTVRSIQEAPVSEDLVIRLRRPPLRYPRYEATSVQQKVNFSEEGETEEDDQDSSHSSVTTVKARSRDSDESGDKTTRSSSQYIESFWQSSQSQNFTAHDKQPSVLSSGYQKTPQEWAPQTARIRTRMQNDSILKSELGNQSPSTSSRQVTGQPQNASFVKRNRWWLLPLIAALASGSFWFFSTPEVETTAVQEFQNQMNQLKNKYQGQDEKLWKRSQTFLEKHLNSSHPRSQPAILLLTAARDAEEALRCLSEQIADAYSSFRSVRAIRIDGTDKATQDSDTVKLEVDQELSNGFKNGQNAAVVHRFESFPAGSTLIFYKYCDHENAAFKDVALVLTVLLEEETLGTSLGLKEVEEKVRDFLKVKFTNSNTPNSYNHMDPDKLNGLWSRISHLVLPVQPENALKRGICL

[20] = biological target: Alpha-bungarotoxin (Bungarus multicinctus) (UniProt P60615); assay: compounds binding labelled alpha-BTX control protein – biochemical, small-molecule microarray, Alexa647 label, 635/667 nm fluorescence, artefact control for SMM control protein annotation, profiling panel (AID 1117); settings: alpha-BTX-A647 binding fluorescence, higher = more signal
Chain of Alpha-bungarotoxin (Bungarus multicinctus) (P60615 whole entry, looked up): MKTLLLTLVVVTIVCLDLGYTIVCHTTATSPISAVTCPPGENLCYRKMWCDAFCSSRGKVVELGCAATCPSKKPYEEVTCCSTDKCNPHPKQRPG

[N-]=[N+]=NC[C@H](Cc1ccccc1)NC(=O)c1ccccc1
composite z-score [1]: -0.554
composite z-score [2]: -0.124
composite z-score [3]: -0.414
z-score [4]: -0.0894 (inactive)
composite z-score [5]: -0.0183
composite z-score [6]: -0.089
composite z-score [7]: 0.0214
composite z-score [8]: -0.394
composite z-score [9]: 0.0359
composite z-score [10]: 0.382
composite z-score [11]: -0.778
z-score [12]: 2.25
composite z-score [13]: -0.0257
composite z-score [14]: -0.334
composite z-score [15]: -0.203
composite z-score [16]: -0.0269
composite z-score [17]: -0.0146
composite z-score [18]: -0.293
composite z-score [19]: 0.363
composite z-score [20]: 0.0961

COc1ccc(NC(=O)O[C@H]2[C@@H]3OC(=O)[C@H](Cc4cccc(Br)c4)C/C=C/C[C@@H](Cc4cccc(Br)c4)C(=O)O[C@H]3[C@@H](OC)O[C@@H]2CO)cc1
composite z-score [1]: 1.31
composite z-score [2]: 0.13
composite z-score [3]: 0.387
z-score [4]: 0.044 (inactive)
composite z-score [5]: 0.638
composite z-score [6]: 0.475
composite z-score [7]: 0.4
composite z-score [8]: 0.324
composite z-score [9]: 0.142
composite z-score [10]: 0.735
composite z-score [11]: 0.277
z-score [12]: 0.714
composite z-score [13]: 0.601
composite z-score [14]: 0.492
composite z-score [15]: -0.062
composite z-score [16]: -0.027
composite z-score [17]: 0.235
composite z-score [18]: 0.325
composite z-score [19]: 0.882
composite z-score [20]: 0.526

CN(C)C(=O)[C@@]1(CCC(=O)OC(C)(C)C)N=C(c2ccc(OCCCO)cc2)O[C@H]1c1ccccc1CN=[N+]=[N-]
composite z-score [1]: 1.6
composite z-score [2]: 0.473
composite z-score [3]: 0.724
z-score [4]: 0.277 (inactive)
composite z-score [5]: 0.965
composite z-score [6]: -0.416
composite z-score [7]: -0.341
composite z-score [8]: 0.442
composite z-score [9]: -0.695
composite z-score [10]: -0.0415
composite z-score [11]: 1.5
z-score [12]: -1.61
composite z-score [13]: -0.9
composite z-score [14]: 1.18
composite z-score [15]: 0.0572
composite z-score [16]: 0.0044
composite z-score [17]: 0.579
composite z-score [18]: 1.32
composite z-score [19]: 2.74
composite z-score [20]: 0.548

O=C(CS)NCCCCCNC(=O)[C@@H]1C[C@@H]2C(=O)N[C@@H](Cc3ccccc3)C(=O)N2[C@@H]1c1cccc(OCCO)c1
composite z-score [1]: 1.74
composite z-score [2]: 0.0021
composite z-score [3]: 0.0402
z-score [4]: -0.345 (inactive)
composite z-score [5]: 1.17
composite z-score [6]: 1.32
composite z-score [7]: 0.526
composite z-score [8]: 0.988
composite z-score [9]: 1.25
composite z-score [10]: -0.678
composite z-score [11]: 1.41
z-score [12]: 0.266
composite z-score [13]: 0.705
composite z-score [14]: 1.94
composite z-score [15]: -0.0675
composite z-score [16]: -0.302
composite z-score [17]: -0.482
composite z-score [18]: -0.458
composite z-score [19]: 1.08
composite z-score [20]: 1.54

NC(=O)NCC#Cc1ccc2c(c1)[C@]1(C(=O)N2)[C@H](C(=O)N2CCN(c3ncccn3)CC2)[C@H]2C(=O)O[C@H](c3ccccc3)[C@H](c3ccccc3)N2[C@@H]1c1ccc(OCCO)cc1
composite z-score [1]: 0.695
composite z-score [2]: 0.23
composite z-score [3]: 0.433
z-score [4]: -0.245 (inactive)
composite z-score [5]: 0.766
composite z-score [6]: -0.364
composite z-score [7]: 0.669
composite z-score [8]: 1.08
composite z-score [9]: 0.151
composite z-score [10]: 0.926
composite z-score [11]: 1.23
z-score [12]: -1.6
composite z-score [13]: 0.0996
composite z-score [14]: 0.756
composite z-score [15]: 0.514
composite z-score [16]: 0.0775
composite z-score [17]: -0.0553
composite z-score [18]: 0.833
composite z-score [19]: 0.572
composite z-score [20]: 1.42

C=C(COC)C(=O)CC[C@H](OC(=O)c1cccnc1)c1ccc(CO)o1
composite z-score [1]: 1.44
composite z-score [2]: -0.424
composite z-score [3]: -0.686
z-score [4]: 0.591 (inactive)
composite z-score [5]: 0.905
composite z-score [6]: 0.596
composite z-score [7]: 0.393
composite z-score [8]: 1.3
composite z-score [9]: 1.42
composite z-score [10]: 0.488
composite z-score [11]: -0.132
z-score [12]: -1.05
composite z-score [13]: 0.879
composite z-score [14]: -0.502
composite z-score [15]: -0.875
composite z-score [16]: -0.167
composite z-score [17]: -0.214
composite z-score [18]: -0.447
composite z-score [19]: 0.659
composite z-score [20]: -0.0505
